Bioassay records from PubChem.
NPC1 prom act: NPC1 promoter activation | Huh7 NPC1 promoter luciferase reporter, 24 h | Potency, µM (highest dose often 9.22 µM), without a hit: top-dose activation, usual class: activators | hit rate 2.4% among 320,000 | AID 485313; also: % of control where 0% means no effect; nearly all actives have a fitted effect of over 60% in size
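Cells: Huh7 expressing luciferase under the NPC1 promoter, 1500/well. Seeded 2 h, compound added, incubated 24 h at 37 °C. Luciferase reagent, 10 min ambient, then luminescence.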
Rab9 prom act: Rab9 promoter activation; Huh7 Rab9 promoter-luciferase reporter, luminescence, 24 h; Potency, µM (series often up to 9.22 µM), inactives show at the top dose activation, negative = inhibition, usual class: activators; hit rate 2.8% among 320,000; AID 485297; also: % of control where 0% means no effect; nearly all actives have a fitted effect of over 60% in size
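Luminescence from Amplite-detected luciferase (10 minutes, ambient) reports Rab9 promoter activation. Before that, stable Rab9-luciferase Huh7 cells (1500/well, reduced-serum OP-MEM I plus 10% FBS) were exposed to compound for 24 hours at 37C.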
SMN2 splice enh: SMN2 splice variant enhancement; hit rate 2.8% among 210,000; HEK293 SMN2-luciferase splicing reporter, luminescence, 30-36 h; Potency, µM (titrated, usually from 46.1 µM), for inactives: at the top dose activity change, positive = activation, most hits filed as activators; AID 1458; also: % of control where 0% means no effect; nearly all actives have a fitted effect of over 55% in size
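qHTS luciferase splicing reporter: luminescence rises when SMN2 exon 7 is included in transfected HEK293 cells. Compound exposure lasted 30-36 h at 37C, with 4.5 mM final sodium butyrate as control, followed by a ONE-Glo read.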
FLuc modulator: inhibits or activates purified firefly luciferase, miR-21 counter-screen. P08659. purified FLuc, Km substrates, luminescence inhibition. Potency, µM (series often up to 57.5 µM), without a hit: at the top dose activity change, negative = inhibition, most hits filed as inhibitors. hit rate 6.9% among 360,000. AID 588342;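 also: plate controls were vehicle for no effect and reference inhibitor for full effect; nearly all actives have a fitted effect of over 55% in size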
Target sequence (P08659 whole entry, looked up): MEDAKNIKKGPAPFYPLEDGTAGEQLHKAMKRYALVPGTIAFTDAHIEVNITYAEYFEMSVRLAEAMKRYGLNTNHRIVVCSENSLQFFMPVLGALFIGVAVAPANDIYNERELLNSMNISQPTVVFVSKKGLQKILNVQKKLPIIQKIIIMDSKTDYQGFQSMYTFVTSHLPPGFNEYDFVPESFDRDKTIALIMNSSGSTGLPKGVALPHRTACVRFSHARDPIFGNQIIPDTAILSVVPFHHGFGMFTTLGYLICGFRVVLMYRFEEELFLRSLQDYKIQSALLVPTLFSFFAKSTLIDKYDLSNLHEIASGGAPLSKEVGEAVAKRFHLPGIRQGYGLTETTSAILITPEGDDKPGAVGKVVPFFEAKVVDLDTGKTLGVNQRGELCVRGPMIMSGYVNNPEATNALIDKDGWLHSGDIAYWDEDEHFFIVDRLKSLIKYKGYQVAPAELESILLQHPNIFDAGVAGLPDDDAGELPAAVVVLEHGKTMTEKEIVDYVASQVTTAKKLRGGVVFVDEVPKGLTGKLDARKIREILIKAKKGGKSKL
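Biochemical qHTS of compounds, final roughly 60 µM downward over six points, against 10 nM purified firefly luciferase using Km concentrations of substrates (10 uM D-luciferin, 10 uM ATP) in Tris acetate pH 7.5 buffer; luminescence output.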
ELG1 repair inh: ELG1-dependent DNA repair inhibition; AID 504467; Potency, µM (series often up to 46.1 µM), without a hit: top-dose activity change, negative = inhibition, most hits filed as inhibitors; hit rate 2.3% among 330,000; HEK293T ELG1-luciferase reporter, luminescence, 16 h; DNA damage induced by 5-fluorouridine; also: % is scaled to controls: 0 for no effect and ±100 for the full control effect; nearly all actives have a fitted effect of over 55% in size
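Overnight (16 hr) co-exposure of 2,000 cells/well to 5-fluorouridine and compound at 37 °C preceded detection. Luciferase was quantified via ONE-Glo luminescence; loss of signal denotes inhibition.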
ELG1 genotoxic: genotoxicity induction in ELG1-luciferase HEK293T cells; HEK293T ELG1-luciferase reporter, luminescence, 16 h; Potency, µM (doses to about 46 µM), without a hit: at the highest dose activity change, positive = activation, hits mostly activators; hit rate 1.3% among 330,000; also: % of control where 0% means no effect; nearly all actives have a fitted effect of over 60% in size
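After overnight (16 hr) compound treatment at 37 °C, ELG1-luciferase HEK293T cells were lysed with ONE-Glo; luminescence quantified 30 min later at room temperature.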
An asterisk follows results filed as active; ? = inconclusive; nt = no result given. Shown are actives, neighbours in structure and some others; about 9.2% of the full set was active somewhere. Calls follow the shape of the dose curve; as a rule, active = well fitted curve in the direction sought with a large enough effect; inconclusive = small, poorly fitted or top-dose-only effect, or another doubt; inactive = no such curve, though single readings can be large; an effect the other way counts as inactive or inconclusive. Potency is read from the fitted curve at half-maximal effect.

SMILES	NPC1 prom act	Rab9 prom act	SMN2 splice enh	FLuc modulator	ELG1 repair inh	ELG1 genotoxic
CCOC(=O)c1cn2nc(N3CCCC3)ccc2n1	0.5µM*	0.32µM*	nt	2.1µM*	?	?
CC(C)(C)C1CCc2sc(-c3nnc(CCl)o3)cc2C1 (centres undefined)	-2%	-1%	-24%	24µM*	?	5%
COc1cc(OC)cc(-c2nc(-c3cccc(C)c3)no2)c1	nt	nt	0%	?	nt	nt
CCN(CC(=O)Nc1c(F)cccc1F)C(=O)CNC(=O)c1ccco1	-5%	0%	nt	-1%	24%	-2%
CN(C)c1ccc(-c2nnc(-c3ccccc3F)o2)cc1	0.35µM*	0.45µM*	nt	1.2µM*	?	?
CCOC(=O)C1CCCN(C(=O)c2cc(-c3ccccc3)nc3ccccc23)C1 (centres undefined)	-1%	-1%	-6%	?	?	2%
Cc1cc(C)nc(N/N=C/c2ccc3c(c2)OCCO3)n1	14%	?	22%	19µM*	?	11%
O=[N+]([O-])c1cccc(/C=C/c2ccccn2)c1	?	?	nt	13µM*	?	8%
COc1ccc(NC(C)=O)cc1S(=O)(=O)N1CCN(C/C=C/c2ccccc2)CC1	-3%	0%	1%	0%	0%	-8%
O=c1[nH]c(-c2cccnc2)nc2ccccc12	0%	-7%	1%	-2%	11%	0%
C=CC[C@@H](CC(=O)N(CCO)Cc1ccccc1)C(=O)N[C@@H](COC(=O)[C@@H](CC=C)Cc1ccc(F)cc1)Cc1c[nH]c2ccccc12	nt	nt	nt	nt	18µM*	-15%
C=CCn1c(COc2ccc(OC)cc2)nc2ccccc21	?	?	nt	17µM*	?	?
CCN1CCN(Cc2c(O)ccc3c2O/C(=C\C=C\c2ccccc2OC)C3=O)CC1	-1%	2%	4%	4.8µM*	-3%	-1%
Clc1ccc(C2Nc3cccc4cccc(c34)N2)cc1Cl	26%	16%	nt	24µM*	0%	-3%
COc1cccc(CNC(=O)c2nn(-c3ccccc3Cl)nc2CO)c1	nt	nt	-14%	-10%	nt	nt
COc1ccc(Br)cc1/C=N/NC(=O)c1ccc2nc[nH]c2c1	8%	10%	nt	?	10%	1%
Cc1cccc(NC(=O)c2cc(-c3cc(Cl)ccc3O)n[nH]2)c1	2.2µM*	?	nt	?	?	18%
CCN(CC)S(=O)(=O)c1ccc2oc(Nc3ccc(OC)cc3OC)nc2c1	0%	1%	nt	-8%	-23%	-13%
O=C(COC(=O)CNC(=O)c1ccccc1)Nc1nc(-c2ccccc2)cs1	1%	17%	21%	?	?	?
O=C(O/N=C\c1ccc(N2CCCCC2)c([N+](=O)[O-])c1)c1ccc(Cl)cc1Cl	-4%	-8%	-9%	-1%	-7%	-2%
c1ccc(OCCCn2nnc(-c3cccnc3)n2)cc1	-6%	1%	-11%	-3%	4%	6%
COc1ccc(CNC(=O)C(c2cccs2)N(Cc2ccco2)C(=O)Cc2cccs2)cc1 (centres undefined)	-1%	-1%	-16%	-4%	15µM*	-11%
CCOc1ccc2c(c1)sc(=NC(=O)C1CC1)n2C	nt	nt	11µM*	7.6µM*	nt	nt
COc1ccccc1OCCCOc1ccc(C)cc1Br	?	?	?	4.8µM*	?	18µM*
C/C(=N\NC(=O)c1ccoc1C)c1ccccc1	2.5µM*	2µM*	nt	11µM*	?	?
SMILES	NPC1 prom act	Rab9 prom act	SMN2 splice enh	FLuc modulator	ELG1 repair inh	ELG1 genotoxic
COc1ccc(Cl)cc1NC(=O)c1cc2c(s1)-c1ccccc1OC2	nt	nt	-7%	7%	nt	nt
O=C(Nc1cccc(C(=O)N2CCOCC2)c1)c1ccccc1Cl	0%	-6%	nt	0%	-2%	1%
Cc1noc(C(=O)Nc2cccnc2Cl)c1Cl	-3%	12%	nt	4%	11%	1%
COc1ccc(-c2cc(C(=O)Nc3cnn(Cc4ccc(F)cc4)c3)no2)cc1OC	nt	nt	1%	2%	nt	nt
Cc1c(C(=O)NCCc2ccccc2)oc2ccccc12	0.79µM*	0.71µM*	nt	2.1µM*	?	2.1µM*
Cc1ccc(-c2cc(C(=O)N3CCCCC3)c3ccccc3n2)cc1C	18%	8%	nt	2.4µM*	?	5%
Cc1ccc(OCCCC(=O)Nc2sc3c(c2C(N)=O)CCC(C)C3)cc1 (centres undefined)	nt	nt	14%	0%	nt	nt
Cc1ccc(NC(=O)Nc2ccc3c(c2)OCO3)cc1F	1.1µM*	1.3µM*	nt	0.6µM*	?	9.2µM*
Cc1ccnc(NC(=O)c2ccc(C(=O)c3ccccc3)cc2)c1	3.5µM*	2µM*	nt	0.95µM*	?	?
CC(C)N(Cc1ccccc1)C(=O)CCS(=O)(=O)c1ccc2c(c1)oc(=O)n2C	0%	1%	nt	4%	15%	3%
CN(CC(=O)N(C)CC(=O)Nc1c(Cl)cccc1Cl)Cc1ccc(Br)s1	0%	0%	nt	2%	-7%	-1%
CC(C)(C)c1ccc(OCc2ccc(C(=O)NCc3cccnc3)o2)cc1	2.8µM*	1.3µM*	?	17µM*	?	?
Cc1cccc(NC(=O)Nc2ccc3c(c2)CCC3)c1	2µM*	1.8µM*	nt	3µM*	?	?
CC(=O)Nc1ccc(NC(=O)c2ccc(C)c(S(=O)(=O)Nc3cccc(C)c3)c2)cc1	-10%	-6%	nt	-15%	21µM*	-10%
O=C(Nc1cccnc1)c1cc(-c2ccccc2)on1	1%	-8%	0%	4.8µM*	-1%	2%
COCCNc1ccc(-c2nc(-c3ccco3)no2)cc1[N+](=O)[O-]	nt	nt	nt	-15%	nt	nt
Cc1ccccc1NCc1nc2ccccc2n1CCOc1ccccc1	nt	nt	18µM*	9.5µM*	nt	nt
CC(=O)Nc1ccc(S(=O)(=O)NCCSCc2c(Cl)cccc2Cl)cc1	0%	-2%	-34%	0%	23µM*	-8%
O=C(c1ccccc1)c1nnc(-c2ccncc2)o1	-3%	2%	5%	9.5µM*	9%	1%
COc1ccc(C2=NN(c3ccc(C(=O)O)cc3)C(c3ccc(OC)c(OC)c3)C2)cc1 (centres undefined)	16%	10%	nt	?	?	23µM*
O=C(COc1ccccc1)Nc1nc(-c2ccc(S(=O)(=O)N3CCOCC3)cc2)cs1	-6%	3%	-38%	0%	?	-12%
O=C(NCCSCc1ccc(Cl)cc1)c1cccs1	-5%	-9%	nt	3%	-15%	-4%
